In PubChem BioAssay (Tox21):
Records with an inconclusive call do not appear. A number with no mark means an inactive call. Calls of active or inactive are those of the source. Calls follow the shape of the full dose curve.

test: qHTS assay for small molecule agonists of the p53 signaling pathway - cell viability (AID 651633); details: p53RE-bla HCT-116 viability, ATP luminescence, 16 h; series mostly up to 83.3 µM; activity change, negative = cytotoxicity: at the top concentration; also: nearly all actives have a fitted effect of over 30% in size;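 as to activity change, negative = cytotoxicity: p53RE-bla HCT reporter cells with a stable beta-lactamase p53 reporter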
Description: National Center for Advancing Translational Sciences [NCATS]
NIH Chemical Genomics Center [NCGC]
U.S. Environmental Protection Agency [EPA]
National Institutes of Environmental Health Sciences [NIEHS]
National Toxicology Program [NTP]
U.S. Food and Drug Administration [FDA]
p53, a tumor suppressor protein, is activated following cellular insult, including DNA damage and other cellular stresses. The activation of p53 regulates cell fate by inducing DNA repair, cell cycle arrest, apoptosis, or cellular senescence. The activation of p53, therefore, is a good indicator of DNA damage and other cellular stresses. […] The activation of the reporter gene under culture conditions can be detected by fluorescence intensity. This cell line was used to screen the Tox21 compound library in a 1536-well plate format and to identify agonists that activate the p53 signaling pathway.
Tox21 Assay Protocol Summary:
The p53RE-bla cells were dispensed at 4,000 cells/5 ul/well in 1536-well black wall/clear bottom plates using a Multidrop dispenser. After the assay plates were incubated at a 37 C/5% CO2 incubator for 5 hours, 23 nL of compounds dissolved in DMSO, positive controls or DMSO only was transferred to the assay plate by a pin tool. The plates were incubated at 37 C for 16 hours. After 1 uL of LiveBLAzerTM B/G FRET substrate was added using a Flying Reagent Dispenser, the plates were incubated at room temperature for 2 hours, and fluorescence intensity was measured by an Envision plate reader.
For cell viability readout that measures cytotoxicity, 4 ul/well of CellTiter-Glo reagent was added into the assay plates using a Flying Reagent Dispenser. After 30 min incubation at room temperature, the luminescence intensity in the plates was measured using a ViewLux plate reader.
% is scaled to controls: 0 for no effect and ±100 for the full control effect; potency is read from the fitted curve at half-maximal effect.

Structure (SMILES)	activity change, negative = cytotoxicity	Potency
CO[C@@]1(NC(=O)CSCC#N)C(=O)N2C(C(=O)O)=C(CSc3nnnn3C)CS[C@@H]21	7.52%	–
CCOc1ccc(OCC)c(Cl)c1	22.5%	–
CCCCCCCCCC#N	-10.1%	–
COc1ccccc1OCC(O)COC(N)=O (stereo not given)	27% [at 39.1 µM]	–
FC(F)(F)C(F)(F)C(F)(F)C(F)(F)C(F)(F)C(F)(F)C(F)(F)C(F)(F)Br	11.1%	–
CC(C)Nc1nc(N)nc(Cl)n1	-9.29%	–
OCCN(CCO)CCN(CCO)CCO	22%	–
Cc1ccc(C)c(N)c1	-9.36%	–
O=S(=O)(O)C(F)(F)F	-5.94%	–
CC(C)(C)c1ccc(OC(=O)c2ccccc2O)cc1	-9.8%	–
COc1ccc2nc(NC(=O)Nc3ccccc3)sc2c1	-14.4%	–
O=C1C=CC(=O)O1	11% [at 95.3 µM]	–
O=Cc1ccc(F)c(Br)c1	7.76%	–
CC[C@H]1CC[C@H](NCc2cc3c(cc2OC)[C@H]2C[C@H]2C(=O)N3C)[C@H](c2ccccc2)N1	-6.17%	–
O=C(O)[C@@H]1CSCN1	7.66%	–
CCCCNCCCC	12%	–
C=CC(C)(O)CC/C=C(\C)CCC=C(C)C (stereo not given)	–	inactive
CN(CCCN1c2ccccc2CCc2ccccc21)CC(=O)c1ccc(Cl)cc1	-21%	–
O=C(O)c1ccccc1Nc1cc(Cl)ccc1C(=O)O	-7.91%	–
COC(=O)c1ccc(OC)cc1	-20.2%	–

Structure (SMILES)	activity change, negative = cytotoxicity	Potency
C=Cc1ccccc1	–	inactive
O=C1CCCCCCCCCCC(=O)OCCO1	–	54.5 µM (active)
CCOc1ccccc1N	24.7%	–
CCCCOc1cc(C(=O)NCCN(CC)CC)c2ccccc2n1	9.33% [at 39.1 µM]	–
CC(CNC1CCCCC1)OC(=O)c1ccccc1 (stereo not given)	20.1% [at 39.1 µM]	–
NNS(=O)(=O)c1ccc(Oc2ccc(S(=O)(=O)NN)cc2)cc1	-25.2%	–
CS(=O)(=O)c1ccc([C@@H](O)[C@@H](CF)NC(=O)C(Cl)Cl)cc1	20.9% [at 39.1 µM]	–
CC(=O)OC(C)OC(C)=O	20% [at 95.3 µM]	–
CC(=O)N[C@@H](CC(C)C)C(=O)O	-6.17%	–
CC1(C)C(=O)N(Cl)C(=O)N1Br	-13%	–
CCCCCCC	12.4% [at 95.3 µM]	–
Cc1cccc(C)c1NC(=O)CN1CCCCCC1	15.6%	–
CN1CCN(C2=Nc3cc(F)ccc3Cc3ccccc32)CC1	27%	–
O=C(O[C@@H](C(=O)O)[C@@H](OC(=O)c1ccccc1)C(=O)O)c1ccccc1	-22.1% [at 95.3 µM]	–
O=[N+]([O-])c1nccn1CO[C@@H](CO)[C@H](O)CO	15.7%	–
O=C1Nc2ccc([N+](=O)[O-])cc2C1=O	12.2%	–
CCCCCCCCOC(=O)CCCCCCCCC(=O)OCCCCCCCC	1.66%	–
CC(C)C[C@H](NC(=O)OCC1c2ccccc2-c2ccccc21)C(=O)O	10.3%	–
CC(C)NCC(O)COc1ccc(CCOCC2CC2)cc1 (stereo not given)	18.1%	–
CCC(=O)Nc1ccc(O)cc1	4.53%	–
